Hits are enriched below; roughly 0.81% of the tested compounds scored in any of these assays.
SRC1 inh: SRC1 coactivator transcriptional activity inhibitors, primary screen, cell-based, luminescence; HEK293 GAL4-SRC1 luciferase reporter; actives 0.12% (n = 360,000); inhibition, % at 3.6 µM; Nuclear receptor coactivator 1 (Homo sapiens), Q15788;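 active = inhibition above the campaign mean plus 3 SD, with each screening campaign given its own cutoff, cut at about 60% in these data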
Target sequence (Q15788 whole entry, looked up, the tested form may be a part): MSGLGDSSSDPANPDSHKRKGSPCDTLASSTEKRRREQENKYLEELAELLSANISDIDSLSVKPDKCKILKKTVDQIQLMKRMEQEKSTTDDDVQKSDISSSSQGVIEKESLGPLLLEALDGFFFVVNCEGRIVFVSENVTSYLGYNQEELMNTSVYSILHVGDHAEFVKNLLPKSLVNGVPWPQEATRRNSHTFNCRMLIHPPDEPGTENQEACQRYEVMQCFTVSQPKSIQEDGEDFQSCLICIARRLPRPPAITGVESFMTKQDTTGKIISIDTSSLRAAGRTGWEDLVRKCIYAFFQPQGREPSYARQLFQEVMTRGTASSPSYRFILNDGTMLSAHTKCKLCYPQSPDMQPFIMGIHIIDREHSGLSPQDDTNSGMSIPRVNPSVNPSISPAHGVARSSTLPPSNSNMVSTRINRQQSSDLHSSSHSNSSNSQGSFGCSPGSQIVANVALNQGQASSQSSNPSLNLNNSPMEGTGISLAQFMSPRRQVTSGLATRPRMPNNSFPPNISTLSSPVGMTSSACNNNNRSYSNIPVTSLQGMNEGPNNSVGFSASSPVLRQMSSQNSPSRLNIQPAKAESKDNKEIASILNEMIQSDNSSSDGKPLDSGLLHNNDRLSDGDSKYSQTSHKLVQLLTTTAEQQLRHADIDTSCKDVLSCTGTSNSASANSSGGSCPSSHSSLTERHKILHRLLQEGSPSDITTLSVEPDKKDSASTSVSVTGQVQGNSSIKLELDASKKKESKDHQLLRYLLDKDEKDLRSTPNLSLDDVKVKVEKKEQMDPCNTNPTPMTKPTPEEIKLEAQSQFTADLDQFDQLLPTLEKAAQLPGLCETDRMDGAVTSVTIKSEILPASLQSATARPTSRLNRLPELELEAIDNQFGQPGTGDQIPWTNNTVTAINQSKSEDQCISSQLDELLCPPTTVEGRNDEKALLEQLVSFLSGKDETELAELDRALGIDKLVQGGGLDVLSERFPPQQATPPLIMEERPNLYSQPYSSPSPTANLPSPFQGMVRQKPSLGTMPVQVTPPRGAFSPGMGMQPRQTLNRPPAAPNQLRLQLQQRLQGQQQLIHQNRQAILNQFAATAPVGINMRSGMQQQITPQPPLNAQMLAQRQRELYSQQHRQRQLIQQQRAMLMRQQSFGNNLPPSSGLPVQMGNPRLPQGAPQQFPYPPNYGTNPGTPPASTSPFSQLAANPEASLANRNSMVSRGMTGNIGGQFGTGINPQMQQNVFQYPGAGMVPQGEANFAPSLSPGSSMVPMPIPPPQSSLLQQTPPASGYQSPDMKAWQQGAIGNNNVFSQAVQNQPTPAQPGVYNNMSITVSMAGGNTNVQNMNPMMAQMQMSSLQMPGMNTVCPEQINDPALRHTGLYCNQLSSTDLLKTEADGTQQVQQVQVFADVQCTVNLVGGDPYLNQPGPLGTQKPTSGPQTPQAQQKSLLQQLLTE
NR5A2 inv ag: LRH-1 (NR5A2) inverse agonists, primary screen, cell-based, luminescence, HEK293T, StAR-luciferase reporter. Nuclear receptor subfamily 5 group A member 2 (Homo sapiens), O00482. LRH-1 transfected, 24 h. inhibition, % at 3.6 µM. actives 0.13% (n = 360,000);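 active = inhibition above the mean inhibition of all tested compounds plus 3 SD, cut at about 73% in these data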
NCOA2 inhibitor: inhibition of GAL4-SRC2 driven luciferase reporter, primary screen, SRC2 inhibitor project, cell-based, luminescence; Nuclear receptor coactivator 2 (Homo sapiens), Q15596; HEK293 GAL4-SRC2 luciferase reporter; inhibition, % at 9 µM; actives 0.17% (n = 370,000); AID 651957, 2012;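 active = inhibition above the mean inhibition of all tested compounds plus 3 SD, set per campaign, cut at about 52% in these data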
NR2F2 inh: NR2F2 transcriptional activity inhibitors, primary screen, cell-based, luciferase reporter, HEK293T, luminescence | COUP transcription factor 2 (Homo sapiens), P24468 | HEK293T NGFI-A luciferase reporter | inhibition, % at 8.6 µM | actives 0.7% (n = 370,000) | AID 686940, 2013;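 active = inhibition above a per-plate cutoff, mean inhibition of test wells between control levels plus 3 SD, cut at about 38% in these data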;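 note: cells cotransfected with COUP-TFII expression vector driving the NGFI-A reporter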
NCOA3 inh: SRC3 coactivator transcriptional activity inhibitors, primary screen, cell-based, luminescence | Nuclear receptor coactivator 3 (Homo sapiens), Q9Y6Q9 | HEK293 GAL4-SRC3 luciferase reporter | inhibition, % at 3.6 µM | actives 0.17% (n = 360,000);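 active = inhibition above a per-campaign cutoff, the mean of all compounds plus 3 SD, cut at about 60% in these data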;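 note: higher means less SRC3-driven luciferase light from the GAL4 reporter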
Gal4-VP16 ctr: Gal4-VP16 luciferase reporter inhibitors, counter-screen for COUP-TFII antagonist project, cell-based, luminescence, HEK293 | AID 687007, 2013 | inhibition, % at 8.5 µM | actives 25% (n = 2,500) | shares compounds with NR2F2 inh; in the data active = inhibition above about 13%
COUP-TFII conf: NR2F2 transcriptional activity inhibitors, confirmation, cell-based, luciferase reporter, HEK293, triplicate | shares compounds with NR2F2 inh | HEK293 NGFI-A luciferase reporter, luminescence | inhibition, % at 8.5 µM | actives 45% (n = 2,500);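 active = mean inhibition over three repeats above a set limit taken from the earlier primary screen, cut at about 38% in these data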
Of the large screens only hits and unclear results are named; the others gave an inactive call (follow-up assays come after a bar, where shown); ! = repeats disagree.

FC(F)(F)c1cccc(Cc2noc(CN3CCC(c4ccncc4)CC3)n2)c1	NR2F2 inh 52.5 | Gal4-VP16 ctr inactive | COUP-TFII conf inactive
Cc1ccc(NC(=O)c2cccnc2)cc1S(=O)(=O)N1CCOCC1	none
OC[C@@H]1CN(Cc2ccc(-c3ccccc3)cc2)C[C@H](n2cnc3c(NC4CCC4)ncnc32)O1	NR2F2 inh 69 | Gal4-VP16 ctr inactive | COUP-TFII conf 45
CCOC(=O)[C@]12CCCCC/C=C\1N(CCc1ccc(Cl)cc1)C(=O)[C@H]2CC(=O)N1CCOCC1	none (no result: SRC1 inh, NR5A2 inv ag, NCOA3 inh)
Cc1cc(C)cc(C(=O)OCCN2CCN(C3CN(Cc4cn(Cc5ccc([N+](=O)[O-])cc5)nn4)S(=O)(=O)C3)CC2)c1 (stereo not drawn)	none (no result: SRC1 inh, NR5A2 inv ag, NCOA3 inh)
N#Cc1ccc(C(=O)Nc2cccc(S(=O)(=O)NC3=NCCC3)c2)cc1	none
CCCN1C(=O)c2[nH]nc(-c3ccccc3)c2C1c1ccc(Br)cc1 (stereo not drawn)	none (no result: SRC1 inh, NR5A2 inv ag, NCOA3 inh)
O=C(CN1C(=O)c2ccccc2S1(=O)=O)c1ccccc1	none
COc1ccc(CNC(=O)c2sc(=O)n(Cc3ccc(C)cc3)c2C)cc1	none
COC(=O)Cc1ccc(NC(=O)c2ccc(C(C)(C)C)cc2)cc1	NCOA2 inhibitor 83, NR2F2 inh 95 | Gal4-VP16 ctr 83 | COUP-TFII conf 93
O=C1CC(c2ccccc2)Sc2nc3ccccc3n21 (stereo not drawn)	none
COc1ccc2c(/C=C/c3cc[n+](C)cc3)c[nH]c2c1	NR2F2 inh 38 | Gal4-VP16 ctr inactive | COUP-TFII conf 39
COc1ccc(NC(=O)/C(Cl)=C(/Cl)S(=O)(=O)Cc2ccccc2)cn1	NCOA2 inhibitor 69, NR2F2 inh 66 | Gal4-VP16 ctr 39 | COUP-TFII conf 59
CCC(C)(C)c1ccc(OCCCC[n+]2cccc(C)c2)c(C(C)(C)CC)c1	NR2F2 inh 62.3 | Gal4-VP16 ctr inactive | COUP-TFII conf 38.0
C=CC[n+]1c(/C=C2\C=Cc3cc(C)ccc3N2CC)ccc2ccccc21	NR5A2 inv ag 89, NR2F2 inh 75, NCOA3 inh 71 | Gal4-VP16 ctr 18 | COUP-TFII conf 76
Cc1ccc(OCC(=O)c2cc(C)n(-c3ccccc3)c2C)c([N+](=O)[O-])n1	NCOA2 inhibitor 78, NR2F2 inh 53 | Gal4-VP16 ctr inactive | COUP-TFII conf inactive
Cc1ccc(C(=O)CN2C(=O)c3ccccc3S2(=O)=O)cc1	NCOA2 inhibitor 68, NR2F2 inh 74, NCOA3 inh 63 | Gal4-VP16 ctr 77 | COUP-TFII conf 91
CC(C)CCc1noc(CN(C)CCC2CCOCC2)n1	none
COc1ccc([C@H]2CC(=O)C=C(c3ccc(Oc4ccccc4)cc3)C2)cc1OC	NR2F2 inh 44 | Gal4-VP16 ctr inactive | COUP-TFII conf inactive
COc1cccc(CN(C)C(=O)c2cccc(S(=O)(=O)N3CCN(c4ccccc4)CC3)c2)c1	none
O=C(NCC1COCCO1)c1ccc2nc(Cc3cccc(Cl)c3)oc2c1 (stereo not drawn)	none
COc1ccc(C(=O)c2ccc(Cl)cc2)c2ccccc12	none
CCOC(=O)N1CCC(NC(=O)C2CCCN(Cc3nc(-c4cccc(C)c4)oc3C)C2)CC1 (stereo not drawn)	NR2F2 inh 42 | Gal4-VP16 ctr inactive | COUP-TFII conf inactive
Cc1ccc(C(=O)Nc2sc(C)c(-c3ccccc3)c2C(N)=O)cc1[N+](=O)[O-]	NR2F2 inh 56 | Gal4-VP16 ctr 27 | COUP-TFII conf 84
CN(CCOc1ccc(Cl)cc1)C(=O)c1cccc(S(=O)(=O)N2CCN(Cc3ccccc3)CC2)c1	NR2F2 inh 67 | Gal4-VP16 ctr 15 | COUP-TFII conf 58
COc1ccc(-n2ccnc2SCC(=O)NCc2ccco2)c(OC)c1	none

Assay outcomes: PubChem BioAssay, The Scripps Research Institute Molecular Screening Center
